Drawing on the supplement of paper PMC6555819, this text covers PBM binding z-score for 40 sequences.

This assay deals with VDR:RXRa (NR concentration 270 nM, RXRa partner concentration 90 nM). The experiment in a line: PBM binding z-score (relative to random genomic background probes); higher = stronger binding; sequences stand for … in GC…GCGATTGACAGCGTAGAATGAAGG
On the procedure:
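Protein-binding microarray (Agilent 4x180K custom design, double-stranded 60-nt probes: 5' GC cap, 34-nt variable region, 24-nt constant primer region; full probe sequence given). Purified or IVT nuclear receptor:RXRα heterodimers (3:1 NR:RXRα, mostly 270:90 nM) or homodimers were incubated for 1 h in PBS with 2% milk and no ligand, then detected with Alexa488 antibodies. Fluorescence from o1-orientation probes (~5 replicates averaged) was converted to z-scores against 500 random hg19 background probes. Variable regions are seed direct-repeat (DR0–DR5) sites, all their single-nucleotide variants and half-site ablations.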
In the case of CCTCGGAGGACAACAGGATGTCAGAGCTGCCAGA, the PBM binding z-score is -0.45.

The sequence CGTCGGAGGACAGAAGGTCAGAGCTGTCCGCTTT came in with a PBM binding z-score of 0.797. To GCTGCTAGGTCAACTGAAGGTCAGCTAAAGCTCG belongs 4.15. Take CCTAGTAGGTTATGGGGCATTCAGGCAACGGTGA: the PBM binding z-score is 0.233. To TAGCCTAGGTCATGCGGGTCAGTATAGTGTCGGC belongs 5.81.

Turning to CCGAGTAGGTTACGAGGGGGCATTCATTGCGAAT, the PBM binding z-score was determined as 4.7. Take TCGAGTAGCTTACGGGGGCATTCAGGGATGAAGA: the PBM binding z-score amounted to 2.45. The figure for GCTGCTAGGTCAGGTTGGTCTGCTAACGGGTACG is 0.509; for ACTATCAGGCCAAGGGTCACTCAAGATTAGTCCG it is 3.13. Turning to CCTACTGGGCCAAGGTCATTGACCAGTCAAAGCA, the PBM binding z-score was found to be 3.38. The figure for CGATCTAGGTCACCAGGACAGTGAAGAGGTTGGA is 1.76; for CCAGAAAGGTGAAAGGTAACTCAGTCTGGTACGC it is 1.81; for CGAACTAGGTCAAAGCACAGTGAAAGGCGACGTA it is 1.2.

CGAACTAAGTCATCCAGGACAGTGAATACATTGA displayed a PBM binding z-score of 0.524. To CTATGTAGGTTAAGGGGGTCATTCAATTTGAAAG belongs 7.18; to ATATGTAGGTTAGGGTCAATCAGAAAGTAGGGAA, 3.8; to CGTCCAAGGGCAATGCTAGGTCAGTGAAAGCATT, 0.893. The figure for GCTGCTAGGTCAGGATGGTCAGCTAACGGGTACG is 0.56; for CCTACTGGGCCAAAACGGTCATTGATGCCGATAA it is -0.116. The figure for TCGAGTAGGTTACGGGGGCATTCCGGGATGAAGA is 3.83. In turn, TCGAGTAGGTTTCGGGGGCATTCAGGGATGAAGA returned a PBM binding z-score of 2.7. Sequence CGTCTAAGGTCAGCAGGTCAGTGAAAGCGACGTG had a PBM binding z-score of 4.3. ATCGAAAGGTCGAGTTGAGTATAGAGAAAGGGAA: the PBM binding z-score was found to be 3.04. To GATACGGGGTCAGCTAGAGGCCAGAGTATGGAAA belongs 5.72. With ATATCTAGGTTAGGGTCATTCAGAAAGTAGGGAA, the PBM binding z-score is 4.41. The figure for CGAACTAGGTCACCAGGACAGTGAGGAGGTTGGA is 1.83. To GGAACGAGGGCATTCGAGTTGATAGCATGGCGAT belongs 3.76; to GCTGCTAGGTCAACTGATGGTGAGCTAAAGCTCG, 1.13. To AGTCAAATTTCACTAGGTAACGTAAGATTCAGCT belongs 0.337; to CCTACTGGGCGACGAAAGGTCATTGATTCAGTGA, 3.36. For CGAACTAGGTCAAAGGACGGTGAAAGGCGACGTA, the PBM binding z-score is 1.12. In turn, CTATGTAGGTAAAGGGGGTCATTCAGTTTGAAAG yielded a PBM binding z-score of 6.95. In turn, CGTCTAAGTTCAAGGTAACGTAACAGAAAGCAGC had a PBM binding z-score of 3.43.

Consider GCTCGGAGGACAAGGTCAGGGCTTTGTCCGTAGA, for which the PBM binding z-score came to 1.64. The figure for TAGCCTAGGTCATTCAGGGGCCAGTATGGAAAGC is 3.13; for CAAACTAGGTCACAGAGGTCAAAGTTCGTGCGTA it is 8.36. To CGAACTAGGTCACCAGGACACTGAAGAGGTTGGA belongs 2.56; to CGAACCAGGTCACCAGGACAGTGAAGAGGTTGGA, 3.17; to ATATGTAGGTTATGGTCATTCAGAAAGTAGGGAA, 0.871. The sequence AATACAGGGTCCTCGTAGGCCAGAGTACGCACAG had a PBM binding z-score of -0.154.
